TROY signal inh = inhibitors of TROY-dependent NF-kB signaling. Q293 LMP1-TROYcd NF-kB luciferase reporter, 4 h. inhibition, % at 10 µM. actives 0.98% (n = 360,000). AID 1347056;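 active means compounds whose plate-normalised and pattern-corrected inhibition of the luciferase reporter signal at the single screening dose is 50% or more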
EWS-Fli inh = inhibitors of EWS/Fli oncoprotein transcriptional activity; A673 NR0B1-luciferase reporter, viability-normalised; inhibition, % at 12.6 µM; actives 0.67% (n = 350,000);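 active means mean inhibition of at least 50% after viability correction, with every replicate also passing that limit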;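 further: firefly luciferase signal divided by Alamar Blue viability fluorescence both relative to DMSO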
EBV LMP1 NFkB = inhibitors of Epstein-Barr LMP1-induced NF-kappaB reporter; actives 0.69% (n = 350,000); LMP1-induced NF-kappaB luciferase reporter cells, luminescence; inhibition, % at 12.5 µM; in the data active means inhibition above about 41%;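 further: 0% = neutral control wells and 100% = reference inhibitor control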
LGR2 inh = inhibitors of bursicon-induced Drosophila LGR2 receptor cAMP signaling. HEK293 LGR2, CRE-luciferase, bursicon-stimulated, 4 h. inhibition, % at 9.99 µM. actives 0.35% (n = 380,000);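 active means drop in luminescence signal, shown as inhibition above about 50% in the replicate tests, limit read from the data, passing the limit was not always enough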;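 further: agonist challenge used bursicon conditioned medium at about half maximal strength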
PAX8 inh HTS = inhibitors of PAX8 transcriptional activity in RMG-I cells | RMG-I TPO-luciferase reporter, SteadyGlo, 24 h | inhibition, % at 12.6 µM | actives 1.2% (n = 360,000) | AID 652154;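 active means mean replicate inhibition at least 60% with every replicate also reaching 60%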;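 further: luciferase light reporting Pax8 driven TPO promoter activity; plate controls were median of neutral control wells for no effect and mitoxantrone controls for full effect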
TWEAK Fn14 block = blocks TWEAK-Fn14 interaction in a reporter cell assay. TWEAK-stimulated Fn14 reporter cells, luciferase luminescence, 8 h. inhibition, % at 10 µM. actives 2% (n = 360,000); in the data active means inhibition above about 50%
The depositor's hits bear a star. Sampled rows, rich in hits. Any-hit rate of the full collection: about 3.2%.

`CCN(CC)c1ccc(Nc2nc(N3CCOCC3)c3ccccc3n2)cc1` gave TROY signal inh 35, EBV LMP1 NFkB -8, PAX8 inh HTS 12 and TWEAK Fn14 block 54*.
For Cc1ccc(NC(=O)CSc2nn(-c3ccc(Cl)cc3)c(=S)s2)cc1S(=O)(=O)N(C)C the results were TROY signal inh 52*, EWS-Fli inh -1, EBV LMP1 NFkB 19, LGR2 inh 6, PAX8 inh HTS -10 and TWEAK Fn14 block 64*.
Screening C[C@@H]1CCCCO[C@H](CN(C)S(=O)(=O)c2ccc(Cl)cc2)[C@H](C)CN([C@H](C)CO)C(=O)c2cc(NS(=O)(=O)c3cccs3)ccc2O1 returned EWS-Fli inh 20, LGR2 inh 20 and PAX8 inh HTS 20.
`O=C(/C=C/Nc1ccc(F)cc1Br)c1ccccc1` gave TROY signal inh 77*, EBV LMP1 NFkB 48*, LGR2 inh 94*, PAX8 inh HTS 14 and TWEAK Fn14 block 90*.
`CO[C@H]1CN(C)C(=O)c2cc(NC(=O)C3CCC3)ccc2OC[C@H](C)NC[C@@H]1C` gave EWS-Fli inh -2, LGR2 inh 15 and PAX8 inh HTS -24.
Screening C[C@@H]1CN([C@H](C)CO)C(=O)c2cccc(NS(=O)(=O)c3cn(C)cn3)c2O[C@@H]1CN(C)Cc1ccc(C(=O)Nc2ccccc2N)cc1 returned EWS-Fli inh -11, LGR2 inh 13 and PAX8 inh HTS -29.
Screening CCCN(C)C[C@H]1Oc2ncc(C#CCN(C)C)cc2C(=O)N([C@@H](C)CO)C[C@@H]1C returned EWS-Fli inh 5 and LGR2 inh -7.
`O=C(O)c1ccc(NNC(=S)Nc2cc(C(F)(F)F)ccc2Cl)cc1` gave TROY signal inh 47, EWS-Fli inh -8, EBV LMP1 NFkB -25, LGR2 inh -15, PAX8 inh HTS -44 and TWEAK Fn14 block 69*.
Screening CC1CCN(C(=O)/C(=C\c2cccs2)NC(=O)c2ccccc2)CC1 returned TROY signal inh -28, EWS-Fli inh -15, EBV LMP1 NFkB 53*, LGR2 inh 44, PAX8 inh HTS 6 and TWEAK Fn14 block -5.
For COc1ccc(CN(C)C[C@@H]2OCCCC[C@@H](C)Oc3ccc(NC(=O)Nc4ccc(C(F)(F)F)cc4)cc3C(=O)N([C@@H](C)CO)C[C@H]2C)cc1 the results were EWS-Fli inh 71* and PAX8 inh HTS 98*.
For N/C(=N\OC(=O)c1ccc(Br)o1)c1ccccn1 the results were TROY signal inh 51*, EWS-Fli inh 11, EBV LMP1 NFkB 31, LGR2 inh 74*, PAX8 inh HTS -12 and TWEAK Fn14 block 60*.
Screening c1csc(CNc2ccc3c(c2)OCCO3)c1 returned TROY signal inh 30, EWS-Fli inh 10, EBV LMP1 NFkB 3, LGR2 inh 51*, PAX8 inh HTS -28 and TWEAK Fn14 block 63*.
Screening O=C(c1ccc2c(c1)OCO2)N1C[C@@H]2[C@H](c3ccccc31)[C@@H](CO)N2Cc1ccc2c(c1)OCO2 returned EWS-Fli inh 7, LGR2 inh 15 and PAX8 inh HTS 7.
Screening Cc1ccc(NC(=O)c2ccc(S(=O)(=O)N(C)c3ccccc3)cc2)cc1S(=O)(=O)N1CCOCC1 returned TROY signal inh 39, EWS-Fli inh 27, EBV LMP1 NFkB 10, LGR2 inh 9, PAX8 inh HTS 65* and TWEAK Fn14 block 59*.
Screening c1ccc(COc2cccc(-c3cc4nc(NCCCn5ccnc5)ccn4n3)c2)cc1 returned TROY signal inh 38, EWS-Fli inh 10, LGR2 inh 80*, PAX8 inh HTS -4 and TWEAK Fn14 block 12.
For O=C(c1ccncc1)N1CC(=O)N2[C@@H](CO)[C@@H](c3ccc(-c4ccccc4)cc3)[C@@H]2C1 the results were EWS-Fli inh 5, LGR2 inh 6 and PAX8 inh HTS 1.
CN(Cc1ccccc1)N=Nc1nc[nH]c1C(N)=O was read as TROY signal inh -3, EWS-Fli inh 0, LGR2 inh 1, PAX8 inh HTS 87* and TWEAK Fn14 block 11.
Screening COc1ccccc1S(=O)(=O)N1CC[C@@H]2[C@@H](CO)Nc3ccc(-c4ccc(F)cc4)cc3[C@@H]21 returned EWS-Fli inh 44, LGR2 inh 9 and PAX8 inh HTS 71*.
`CC(=O)NC[C@H]1[C@@H](c2ccc(C3=CCCC3)cc2)[C@@H](CO)N1C(=O)CN(C)C` gave LGR2 inh -2.
COc1cccc(C(=O)NC2=NCCS2)c1 was read as TROY signal inh -20, EBV LMP1 NFkB 14, PAX8 inh HTS -48 and TWEAK Fn14 block 48.
For COc1ccc(CN(C)C[C@@H]2Oc3ccc(NC(=O)C4CC4)cc3C(=O)N([C@H](C)CO)C[C@H]2C)cc1 the results were EWS-Fli inh -6 and LGR2 inh 7.
Screening C[C@@H]1CCCCO[C@@H](CN(C)C(=O)Nc2ccc(C(F)(F)F)cc2)[C@@H](C)CN([C@H](C)CO)C(=O)c2cc(NS(=O)(=O)c3cccs3)ccc2O1 returned EWS-Fli inh 10 and LGR2 inh 11.
`C[C@@H]1CN([C@H](C)CO)C(=O)c2cc(NC(=O)c3ccccc3)ccc2O[C@@H](C)CCCCO[C@H]1CN(C)Cc1ccc(Cl)c(Cl)c1` gave LGR2 inh -3.
COc1ccc(CN2C(=O)c3cccnc3C2Nc2cc(Cl)ccc2OC)cc1 (configuration not stated) was read as TROY signal inh 1, EBV LMP1 NFkB 66*, LGR2 inh -19 and TWEAK Fn14 block -18.
Screening OCCN(CCO)CC(O)COCCC12CC3CC(CC(C3)C1)C2 (configuration not stated) returned TROY signal inh 11, EBV LMP1 NFkB 73* and TWEAK Fn14 block -13.
COc1ccc(NC(=O)c2ccc(S(=O)(=O)N(C)c3ccccc3)cc2)cc1S(=O)(=O)N1CCOCC1 was read as TROY signal inh 28, EWS-Fli inh -2, EBV LMP1 NFkB 0, LGR2 inh 9, PAX8 inh HTS 38 and TWEAK Fn14 block 10.
For COCCOC(=O)N1C(=O)[C@@]2(c3cc(C#Cc4ccc(OC)cc4)ccc31)[C@H](C(=O)N1CCN(c3ncccn3)CC1)[C@H]1C(=O)O[C@H](c3ccccc3)[C@H](c3ccccc3)N1[C@@H]2c1ccc(OCCO)cc1 the results were EWS-Fli inh -7 and PAX8 inh HTS 10.
For O=C(NCCNC(=O)c1ccco1)c1cccc(F)c1 the results were TROY signal inh 52*, EBV LMP1 NFkB 3, PAX8 inh HTS 0 and TWEAK Fn14 block -2.
O=C(Nc1ccc([N+](=O)[O-])cc1)C1COc2ccccc2O1 (configuration not stated) was read as TROY signal inh -10, EWS-Fli inh -6, EBV LMP1 NFkB 6, PAX8 inh HTS 30 and TWEAK Fn14 block -5.
COc1ccc(CCn2c(=N)c(C(=O)NCc3ccco3)cc3c(=O)n4ccccc4nc32)cc1OC was read as TROY signal inh -4, EWS-Fli inh 3, EBV LMP1 NFkB 0, LGR2 inh -1, PAX8 inh HTS 7 and TWEAK Fn14 block -8.

High-throughput results (PubChem BioAssay)
